Results taken from PubChem BioAssay (NCI).
The panel holds about 79,000 compounds, 15% with a hit somewhere; the sample as a whole holds those more often. Activity calls are given as the source filed them. Rule as the data show it: active = growth inhibition above about 70%; inactive = the rest.

Assay: NCI Yeast Anticancer Drug Screen. Data for the CLN2oe strain (AID 163);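 also: 0% = growth of vehicle-only control cultures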
Conditions: S. cerevisiae CLN2oe strain, active compounds read high
Protocol: Growth inhibition of yeast strains with defined genetic alterations is measured as a screen for potential anti-cancer activity. Selected strains with alterations in DNA damage repair or cell cycle control were exposed to compounds and growth inhibition was measured relative to vehicle treated controls. The strain used in this assay is CLN2oe

Measured: growth inhibition

O=Cc1ccc(C(F)(F)F)cc1.[C-]#[O+].[C-]#[O+].[C-]#[O+].[Cr]
inactive: at 1.2 µM 0% | at 3.7 µM -2% | at 11.0 µM 2% | at 33.0 µM 15% | at 100.0 µM 23%

O=C1C=CC(=O)C1(Br)Br
active: at 33.0 µM 75% | at 100.0 µM 98%
inactive: at 1.2 µM -5% | at 3.7 µM 3% | at 11.0 µM 18%

O=[N+]([O-])c1ccc(N2CCC(CCCC3CCN(c4ccc([N+](=O)[O-])cc4[N+](=O)[O-])CC3)CC2)c([N+](=O)[O-])c1
inactive: at 1.2 µM -8% | at 3.7 µM -3% | at 11.0 µM 3% | at 33.0 µM -19% | at 100.0 µM 7%

Nc1nc(-c2ccccc2)c(-c2ccccc2)[se]1
inactive: at 1.2 µM 3% | at 3.7 µM -1% | at 11.0 µM 3% | at 33.0 µM 8% | at 100.0 µM 15%

Oc1cccc2nc3ccccc3nc12
inactive: at 1.2 µM -27% | at 3.7 µM -14% | at 11.0 µM -22% | at 33.0 µM 6%
active: at 100.0 µM 93%

CCC1(OC(=O)CN)C(=O)OCc2c1cc1n(c2=O)Cc2cc3ccccc3nc2-1 (stereo not given)
inactive: at 1.2 µM 37% | at 3.7 µM 37% | at 11.0 µM 62%
active: at 33.0 µM 80% | at 100.0 µM 88%

OC(c1ccc(Br)cc1)C(Cl)(Cl)Cl (stereo not given)
active: at 33.0 µM 87% | at 100.0 µM 97%
inactive: at 1.2 µM 25% | at 3.7 µM 10% | at 11.0 µM 18%

O=C(Nc1cc(Cl)ccc1Cl)C(Cl)(Cl)Cl
inactive: at 1.2 µM 4% | at 3.7 µM 5% | at 11.0 µM 10% | at 33.0 µM 7% | at 100.0 µM 9%
